This is part of a sample that, as a whole, favours compounds with a hit. Of some 83,000 tested, about 20% had one in any assay.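 For each line, cells grew in 96-well plates with the test compound present at a single concentration for 48 hours.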 Active and inactive are the calls of the source.

This assay has as its system NCI-H226 lung. Nature of the assay: NCI-60 one-dose screen, 48 h (100 = growth as untreated, 0 = no growth, -100 = all killed). Particulars: 10 µM. On the procedure: Growth inhibition of the NCI-H226 human Non-Small Cell Lung tumor cell line is measured as a screen for anti-cancer activity. Cells are grown in 96 well plates and exposed to the test compound for 48 hours. Compounds are tested at a single concentration, which is 10^-5 M for most compounds. The reported endpoint is percent growth (GI% or GIPRCNT), where numbers from 0 - 100% represent growth inhibition, and numbers from -100% - 0 represent cell death. For example, a value of 40 represents 60% growth inhibition. A value of 0 means no net growth occurred over the course of the experiment. A value of -40 indicates 40% of cells at the beginning of the experiment died by the end of the experiment. A value of -100 means all cells are dead at the end of the experiment.
NCI-60 Human Tumor Cell Lines Screen was performed using the standard one-dose NCI protocol, which is described in more detail at https://dtp.cancer.gov/discovery_development/nci-60/default.htm.
Compounds with GIPRCNT values below 10 were considered active. Activity score was based on GIPRCNT using the following formula: […]
Score is 0 for GIPRCNT values of 100 or above, 50 for GIPRCNT values of 0, and 100 for GIPRCNT values of -100.
Turning to `CC1(C)CC[C@]2(C(=O)O)CC[C@]3(C)C(=CC[C@@H]4[C@@]5(C)C/C(=C/c6ccncc6)[C@H](O)C(C)(C)[C@@H]5CC[C@]43C)[C@@H]2C1`, the growth is 38.2% (inactive). The same measure for `CCCCCc1ccc(S(=O)(=O)Nc2cc(-c3csc(N(C)C(C)=O)n3)ccc2N2CCN(C)CC2)cc1`: 37.4% (inactive); for `COc1ccc2[nH]c(O)c(N=NC(=O)COc3ccc(NC(=O)Nc4ccc(Cl)c(Cl)c4)cc3)c2c1`: -75.6% (active); for `CCOc1ccc(/C=N/NC(=O)Cn2nc(Cc3ccc([N+](=O)[O-])cc3)c3onc(C)c3c2=O)cc1`: -21.1% (active). On to `C/C(=C\c1ccc(O)cc1O)c1ccc2ccc(O)cc2[o+]1`, for which the growth is 66.2% (inactive). The same measure for `N#C/C(=C\c1ccc(N(c2ccccc2)c2ccccc2)cc1)C(N)=O`: -82.6% (active). The same measure for `O=C(CSc1nnc(-c2c[nH]c3ccccc23)n1-c1ccccc1)Nc1ccc(C(=O)/C=C/c2ccc(Br)cc2)cc1`: 72.5% (inactive); for `O=C(CSc1nnc(-c2c[nH]c3ccccc23)n1-c1ccccc1)Nc1ccc(C(=O)/C=C/c2ccc(Cl)cc2)cc1`: 74.8% (inactive); for `COC(=O)c1c(C(=O)OC)c2n(c1C)[C@@H]([C@@H](C)[C@H]1CC[C@H]3[C@@H]4CCC5=CC(=O)CC[C@]5(C)[C@H]4CC[C@]13C)SC2`: 15.7% (inactive). On to `COc1ccc(/C(CSc2nnc(-c3c[nH]c4ccccc34)n2-c2ccccc2)=N/O)cc1`, for which the growth is 18.2% (inactive). The same measure for `O=C(c1ccc([N+](=O)[O-])c([N+](=O)[O-])c1O)n1[nH]c(=O)c2ccccc2c1=O`: 82.1% (inactive); for `Cc1ccc(C(=O)NCCCNc2nc(Nc3ccc(N4CCN(C)CC4)cc3)nc3ccsc23)cc1`: 68.7% (inactive); for `COC[C@@H](CC(C)C)N=C1NC(=O)/C(=C/c2ccc3ncsc3c2)N1`: -1.9% (active). `COc1ccsc1/C=N/NC(=O)c1[nH]c2ccc(Br)cc2c1-c1ccccc1`: the growth is 17.2% (inactive). Take `Cc1cc(=O)oc2cc(OCCCCOc3ccc(/C=C/C(=O)Nc4cccc(Cl)c4)cc3)ccc12`: the growth is 35.9% (inactive). As to `[2H]C([2H])([2H])Oc1ccc2ncc(C#Cc3cncc(C(=O)Nc4ccc(CN5CCN(C)CC5)c(C(F)(F)F)c4)c3)n2n1`, the growth is -65.8% (active). For `COc1ccc(C(=O)/C=C/c2ccc(Cl)c(C(F)(F)F)c2)cc1S(N)(=O)=O`, the growth is -95.3% (active). The same measure for `O=C(c1ccc(Cl)cc1)C1[C@H](c2ccc(Br)cc2)[C@@H](c2ccccc2)NC12C(=O)Nc1ccc(Br)cc12` (stereo not given in full): -90.5% (active); for `O=c1cc(-c2ccccc2)oc2cc(OCCCCNCc3ccccc3)cc(O)c12`: 59.6% (inactive).

Consider `COc1ccc(-c2nc(S(=O)(=O)c3ccc(C)cc3)c(S(C)(=O)=O)o2)cc1`, for which the growth is 72.1% (inactive). The same measure for `Cc1ccc(F)cc1N/C=c1\s/c(=C(\C#N)C(=O)Nc2ccccc2)n(-c2ccccc2)c1=O`: 20.3% (inactive); for `O=C1NC(=NC23CC4CC(CC(C4)C2)C3)N/C1=C\c1ccc2ncoc2c1`: 21.4% (inactive); for `O=C(Nc1ccncc1)c1ccc(-n2c(=O)[nH]c3ccccc3c2=O)cc1`: 87.4% (inactive).

For `Cc1noc2c(Cc3ccc([N+](=O)[O-])cc3)nn(CC(=O)N/N=C/c3ccc(Cl)cc3)c(=O)c12`, the growth was 8.93% (active). Regarding `CCOC(=O)N/C(=C1/OCCN1C)[P+](c1ccccc1)(c1ccccc1)c1ccccc1`, the growth was 93.1% (inactive). Next, `S=c1nc(-c2ccccc2)cc(-c2cc3ccccc3nc2Cl)[nH]1`: 76.8% (inactive); `Cc1ccc(C(C)C)cc1NC(=O)c1ccccc1O`: 26.6% (inactive); `COc1ccc([C@H]2C(C(=O)c3ccc(Cl)cc3)C3(N[C@@H]2c2ccccc2)C(=O)Nc2ccc(Cl)cc23)cc1` (stereo not given in full): -56.4% (active).

As for `O=C1CCC(N2Cc3cc(NC(=O)COc4ccccc4)ccc3C2=O)C(=O)N1` (stereo not given), the growth was 48.1% (inactive). As for `Nc1cccnc1/C=N/NC(=S)NCCNC(=O)c1ccc(-n2nc(-c3ccccc3O)nc2-c2ccccc2O)cc1`, the growth was 2.65% (active).

Take `O=c1[nH]c2ccc(Cl)cc2cc1CSc1ccc(Nc2nccc(-c3ccc4ccccc4c3)n2)cc1`: the growth was 50.5% (inactive).

For the molecule `COC1CC(Cn2cc(COc3ccc4ccc(=O)oc4c3)nn2)C(OCc2ccccc2)C(OCc2ccccc2)C1OCc1ccccc1` (stereo not given), the growth was 92.8% (inactive).

For the molecule `COc1ccc(CN2[C@H](C(=O)NCCCCCCC(=O)NO)Cc3c([nH]c4ccccc34)[C@H]2C2CC2)cc1`, the growth is 28.1% (inactive). For `O=C1Nc2ccc(Cl)cc2/C1=C/c1cccc(OCc2ccccn2)c1`, the growth was -21.3% (active). On to `COc1ccc(CN2[C@@H](C(=O)NCc3ccc(C(=O)NO)cc3)Cc3c([nH]c4ccccc34)[C@@H]2C2CC2)cc1`, for which the growth was 50.8% (inactive). Next, `Cc1noc2c(Cc3ccccc3)nn(CC(=O)N/N=C/c3ccc(Br)cc3)c(=O)c12`: 32.5% (inactive); `Cc1ccc(CSc2nc(Cl)c(C#N)c(-c3ccc(F)cc3)n2)cc1`: 53.5% (inactive). The same measure for `Nc1nc(-c2ccccc2)cc(-c2cc3ccccc3nc2Cl)n1`: 78.1% (inactive). Next, `CC(=O)OC[C@@]1(C)C2CC[C@]3(C)C(CC=C4C5CC(C)(C)CC[C@]5(C(=O)Nc5ccccc5)CC[C@]43C)[C@@]2(C)C[C@@H](OC(C)=O)[C@@H]1OC(C)=O` (stereo not given in full): 40.6% (inactive); `O=C(Nc1ccc(I)cc1F)c1cc(-c2ccc(F)cc2F)ccc1O`: -7.15% (active).

(Values after PubChem BioAssay (NCI).)
